Measured values published in PubChem BioAssay (NCI).
Compounds without any hit were thinned out: in the full panel of roughly 79,000, 15% have a hit. Active and inactive are the calls of the source. Cut-off read from the data, not from the text of the source: active = growth inhibition above about 70%; inactive = the rest.

experiment: NCI Yeast Anticancer Drug Screen. Data for the rad50 strain (AID 155);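 note: 0% = growth of vehicle-only cultures of the same strain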; settings: S. cerevisiae rad50 strain growth inhibition; at 50.0 µM; stronger effect = higher value
Method in brief: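 Genetically altered yeast (DNA repair pathway); compound treatment; growth inhibition vs vehicle ctrl.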

**Q.** Which growth inhibition does the source give for Cc1ccc(-n2c(CSc3ccc(Cl)cc3)nnc2SCc2nc3ccccc3[nH]2)cc1 here?
**A.** 46.9% (inactive)

**Q.** For CC(=O)Nc1cccc(C(=O)O)c1, which growth inhibition is on record?
**A.** 1.3% (inactive)

**Q.** Which growth inhibition does the source give for COc1ccc2c(c1)CCCN2CCCCCCCCCN1CCCCC1 here?
**A.** 62% (inactive)

**Q.** With CN(C)C(=O)/N=c1\ss/c(=N\C(=S)N(C)C)n1-c1ccccc1 as the molecule, how does the growth inhibition read?
**A.** 68.2% (inactive)

**Q.** Which growth inhibition does the source give for Clc1ccc(-c2nnc(-c3ccccn3)o2)c(Cl)c1 here?
**A.** 99.2% (active)

**Q.** Which growth inhibition does the source give for CC(O)CC(O)CC1CCCO1 (stereo not drawn) here?
**A.** 39.2% (inactive)

**Q.** With CC[C@]1(O)C[C@H]2[C@@H]3CCc4cc(OC)ccc4[C@H]3CC[C@]2(C)[C@H]1O as the molecule, how does the growth inhibition read?
**A.** 46% (inactive)

**Q.** Which growth inhibition does the source give for CCCCCCCCCCCCCCCCCCOS(=O)(=O)O (tested in a mixture with another compound) here?
**A.** 56.4% (inactive)

**Q.** With C/C(=N\NC(=S)N1CCCC1)c1nc2ncccc2[nH]1 as the molecule, how does the growth inhibition read?
**A.** 85.9% (active)

**Q.** With CC(C)(C)C1=NN=C2c3ccccc3C(=O)C21 (stereo not drawn) as the molecule, how does the growth inhibition read?
**A.** 68.2% (inactive)

**Q.** For O=C(O)c1ccc(N=CC2CO2)cc1 (stereo not drawn), which growth inhibition is on record?
**A.** -2% (inactive)

**Q.** With CCC1(C)C(C#N)(C#N)C1(C#N)C#N as the molecule, how does the growth inhibition read?
**A.** 81.7% (active)

**Q.** For COc1ccc(N(C)Sc2ccccc2)cc1, which growth inhibition is on record?
**A.** 88.2% (active)

**Q.** Which growth inhibition does the source give for C/C(CCn1[nH]c(=O)ccc1=O)=N\NS(=O)(=O)c1ccc(C)cc1 here?
**A.** -4.05% (inactive)

**Q.** With CCC[n+]1ccc(/C=N\NC(N)=S)c2ccccc21 as the molecule, how does the growth inhibition read?
**A.** 38.2% (inactive)

**Q.** For O=S1CCS(=O)C1c1ccccc1 (stereo not drawn), which growth inhibition is on record?
**A.** 85.3% (active)

**Q.** For NC(=O)c1c(Cl)nc2n1CCS2, which growth inhibition is on record?
**A.** 13.8% (inactive)

**Q.** Which growth inhibition does the source give for CC(C)S(=O)(=O)ON1C(=O)c2ccc(N(C)C)cc2C1=O here?
**A.** 91.7% (active)

**Q.** For C=Cc1cc(=O)oc2cc(OC)ccc12, which growth inhibition is on record?
**A.** 71.4% (active)

**Q.** With O=[N+]([O-])c1cc(Cl)cc2c1nc(NCCO)c1ccccc12 as the molecule, how does the growth inhibition read?
**A.** 75.1% (active)

**Q.** For c1ccc2nc3ccccc3nc2c1, which growth inhibition is on record?
**A.** 77.5% (active)

**Q.** Which growth inhibition does the source give for Cc1cc(O)ccc1SC#N here?
**A.** 87.2% (active)

**Q.** For CC1=C(C(=O)NCc2ccccc2)C(c2ccccc2O)C(C(=O)NCc2ccccc2)=C(C)N1, which growth inhibition is on record?
**A.** 87.3% (active)

**Q.** For Cc1occc1C(=S)Nc1ccc(Cl)c(COC(C)(C)C)c1, which growth inhibition is on record?
**A.** 78.9% (active)

**Q.** Which growth inhibition does the source give for CCN(CC)CCOc1c(I)cc(I)cc1I here?
**A.** 84.3% (active)

**Q.** With CCc1c(C(=O)OC)c(C(=O)OC)c(-c2ccccc2)n1CCn1c(CC)c(C(=O)OC)c(C(=O)OC)c1-c1ccccc1 as the molecule, how does the growth inhibition read?
**A.** 50.1% (inactive)

**Q.** With O=C1/C(=C/c2ccc(Cl)cc2)CSC/C1=C\c1ccc(Cl)cc1 as the molecule, how does the growth inhibition read?
**A.** 2.35% (inactive)

**Q.** For COc1ccc(C2COc3cc(O)c(O)cc3C2)cc1OC (stereo not drawn), which growth inhibition is on record?
**A.** 61.4% (inactive)

**Q.** Which growth inhibition does the source give for O=C1c2ccccc2C(=O)c2c1cc(O)c(O)c2O here?
**A.** 83.2% (active)

**Q.** For COc1cc[c]([Sn]([O][Sn]([Cl])([c]2ccc(OC)cc2)[c]2ccc(OC)cc2)[c]2ccc(OC)cc2)cc1, which growth inhibition is on record?
**A.** 27.7% (inactive)

**Q.** For O=C(N/C(=C\c1ccc(/C=C(\NC(=O)c2ccccc2)c2nc3ccccc3s2)cc1)c1nc2ccccc2s1)c1ccccc1, which growth inhibition is on record?
**A.** 85.1% (active)

**Q.** With Cn1c(=O)cc[nH]c1=O as the molecule, how does the growth inhibition read?
**A.** 4.85% (inactive)

**Q.** For CCOC(=O)C1=C(c2ccccc2)SC(c2ccccc2)N(C(C)C)C1=O (stereo not drawn), which growth inhibition is on record?
**A.** 90.3% (active)

**Q.** For S=C1NC2=C(CSC/C2=C\c2cccc(Br)c2)C(c2cccc(Br)c2)N1 (stereo not drawn), which growth inhibition is on record?
**A.** 92.7% (active)

**Q.** For c1ccc2[nH]c(CN(CCN(Cc3nc4ccccc4[nH]3)Cc3nc4ccccc4[nH]3)Cc3nc4ccccc4[nH]3)nc2c1, which growth inhibition is on record?
**A.** 91.1% (active)

**Q.** With O=[N+]([O-])c1ccc(NC(=S)N/N=C(\c2ccccc2)c2ccccn2)cc1 as the molecule, how does the growth inhibition read?
**A.** 63.1% (inactive)

**Q.** For O=C(NCCl)Nc1ccccc1, which growth inhibition is on record?
**A.** 57.7% (inactive)

**Q.** With O=Cc1[nH]c(=S)[nH]c(=O)c1CCCc1ccccc1 as the molecule, how does the growth inhibition read?
**A.** 95.8% (active)

**Q.** Which growth inhibition does the source give for CCCC/C=C(/CCCCOCOCCOC)[Si](C)(C)C here?
**A.** -13.2% (inactive)

experiment: NCI Yeast Anticancer Drug Screen. Data for the mec2-1 strain (AID 157); settings: S. cerevisiae mec2-1 strain, at 5.0 µM (retest, dose inferred, filed as 0.5), stronger effect = higher value
Method in brief: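 Test agents were screened against the mec2-1 yeast strain, with defined DNA repair or cell cycle alteration. Growth was scored as inhibition against vehicle-only controls.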

**Q.** With Cc1ccc(-n2c(CSc3ccc(Cl)cc3)nnc2SCc2nc3ccccc3[nH]2)cc1 as the molecule, how does the growth inhibition read?
**A.** -16% (inactive)

**Q.** For CC(=O)Nc1cccc(C(=O)O)c1, which growth inhibition is on record?
**A.** -1% (inactive)

**Q.** Which growth inhibition does the source give for COc1ccc2c(c1)CCCN2CCCCCCCCCN1CCCCC1 here?
**A.** 27% (inactive)

**Q.** With CN(C)C(=O)/N=c1\ss/c(=N\C(=S)N(C)C)n1-c1ccccc1 as the molecule, how does the growth inhibition read?
**A.** -9% (inactive)

**Q.** With Clc1ccc(-c2nnc(-c3ccccn3)o2)c(Cl)c1 as the molecule, how does the growth inhibition read?
**A.** -1% (inactive)

**Q.** With CC(O)CC(O)CC1CCCO1 (stereo not drawn) as the molecule, how does the growth inhibition read?
**A.** 1% (inactive)

**Q.** For CC[C@]1(O)C[C@H]2[C@@H]3CCc4cc(OC)ccc4[C@H]3CC[C@]2(C)[C@H]1O, which growth inhibition is on record?
**A.** -6% (inactive)

**Q.** Which growth inhibition does the source give for CCCCCCCCCCCCCCCCCCOS(=O)(=O)O (tested in a mixture with another compound) here?
**A.** -35% (inactive)

**Q.** Which growth inhibition does the source give for C/C(=N\NC(=S)N1CCCC1)c1nc2ncccc2[nH]1 here?
**A.** -3% (inactive)

**Q.** With CC(C)(C)C1=NN=C2c3ccccc3C(=O)C21 (stereo not drawn) as the molecule, how does the growth inhibition read?
**A.** -3% (inactive)

**Q.** With O=C(O)c1ccc(N=CC2CO2)cc1 (stereo not drawn) as the molecule, how does the growth inhibition read?
**A.** 44% (inactive)

**Q.** Which growth inhibition does the source give for CCC1(C)C(C#N)(C#N)C1(C#N)C#N here?
**A.** -36% (inactive)

**Q.** Which growth inhibition does the source give for COc1ccc(N(C)Sc2ccccc2)cc1 here?
**A.** 18% (inactive)

**Q.** With C/C(CCn1[nH]c(=O)ccc1=O)=N\NS(=O)(=O)c1ccc(C)cc1 as the molecule, how does the growth inhibition read?
**A.** 4% (inactive)

**Q.** With CCC[n+]1ccc(/C=N\NC(N)=S)c2ccccc21 as the molecule, how does the growth inhibition read?
**A.** 19% (inactive)

**Q.** For O=S1CCS(=O)C1c1ccccc1 (stereo not drawn), which growth inhibition is on record?
**A.** -6% (inactive)

**Q.** Which growth inhibition does the source give for NC(=O)c1c(Cl)nc2n1CCS2 here?
**A.** 0% (inactive)

**Q.** Which growth inhibition does the source give for CC(C)S(=O)(=O)ON1C(=O)c2ccc(N(C)C)cc2C1=O here?
**A.** 14% (inactive)

**Q.** With C=Cc1cc(=O)oc2cc(OC)ccc12 as the molecule, how does the growth inhibition read?
**A.** 22% (inactive)

**Q.** Which growth inhibition does the source give for O=[N+]([O-])c1cc(Cl)cc2c1nc(NCCO)c1ccccc12 here?
**A.** 26% (inactive)

**Q.** Which growth inhibition does the source give for c1ccc2nc3ccccc3nc2c1 here?
**A.** -3% (inactive)

**Q.** For Cc1cc(O)ccc1SC#N, which growth inhibition is on record?
**A.** -22% (inactive)

**Q.** For CC1=C(C(=O)NCc2ccccc2)C(c2ccccc2O)C(C(=O)NCc2ccccc2)=C(C)N1, which growth inhibition is on record?
**A.** 17% (inactive)

**Q.** For Cc1occc1C(=S)Nc1ccc(Cl)c(COC(C)(C)C)c1, which growth inhibition is on record?
**A.** 6% (inactive)

**Q.** With CCN(CC)CCOc1c(I)cc(I)cc1I as the molecule, how does the growth inhibition read?
**A.** 0% (inactive)

**Q.** For CCc1c(C(=O)OC)c(C(=O)OC)c(-c2ccccc2)n1CCn1c(CC)c(C(=O)OC)c(C(=O)OC)c1-c1ccccc1, which growth inhibition is on record?
**A.** -2% (inactive)

**Q.** With O=C1/C(=C/c2ccc(Cl)cc2)CSC/C1=C\c1ccc(Cl)cc1 as the molecule, how does the growth inhibition read?
**A.** 12% (inactive)

**Q.** Which growth inhibition does the source give for COc1ccc(C2COc3cc(O)c(O)cc3C2)cc1OC (stereo not drawn) here?
**A.** 14% (inactive)

**Q.** For O=C1c2ccccc2C(=O)c2c1cc(O)c(O)c2O, which growth inhibition is on record?
**A.** 20% (inactive)

**Q.** Which growth inhibition does the source give for COc1cc[c]([Sn]([O][Sn]([Cl])([c]2ccc(OC)cc2)[c]2ccc(OC)cc2)[c]2ccc(OC)cc2)cc1 here?
**A.** 31% (inactive)

**Q.** With O=C(N/C(=C\c1ccc(/C=C(\NC(=O)c2ccccc2)c2nc3ccccc3s2)cc1)c1nc2ccccc2s1)c1ccccc1 as the molecule, how does the growth inhibition read?
**A.** 32% (inactive)

**Q.** For Cn1c(=O)cc[nH]c1=O, which growth inhibition is on record?
**A.** 0% (inactive)

**Q.** For CCOC(=O)C1=C(c2ccccc2)SC(c2ccccc2)N(C(C)C)C1=O (stereo not drawn), which growth inhibition is on record?
**A.** 13% (inactive)

**Q.** Which growth inhibition does the source give for S=C1NC2=C(CSC/C2=C\c2cccc(Br)c2)C(c2cccc(Br)c2)N1 (stereo not drawn) here?
**A.** 1% (inactive)

**Q.** With c1ccc2[nH]c(CN(CCN(Cc3nc4ccccc4[nH]3)Cc3nc4ccccc4[nH]3)Cc3nc4ccccc4[nH]3)nc2c1 as the molecule, how does the growth inhibition read?
**A.** 97% (active)

**Q.** With O=[N+]([O-])c1ccc(NC(=S)N/N=C(\c2ccccc2)c2ccccn2)cc1 as the molecule, how does the growth inhibition read?
**A.** -32% (inactive)

**Q.** For O=C(NCCl)Nc1ccccc1, which growth inhibition is on record?
**A.** 5% (inactive)

**Q.** For O=Cc1[nH]c(=S)[nH]c(=O)c1CCCc1ccccc1, which growth inhibition is on record?
**A.** -7% (inactive)

**Q.** With CCCC/C=C(/CCCCOCOCCOC)[Si](C)(C)C as the molecule, how does the growth inhibition read?
**A.** -5% (inactive)
